PubChem BioAssay (NCI)
The panel holds about 83,000 compounds, 20% with a hit somewhere; the sample as a whole holds those more often.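 Step 1: grow cells in 96-well plates. Step 2: add test compound at a single concentration. Step 3: incubate 48 h. Step 4: record percent growth.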 Values without a mark were called inactive. The source made the active and inactive calls. Rule for the calls: active = growth percent below 10; inactive = the rest.

Key:
Test in all cases: NCI-60 one-dose screen, 48 h (100 = growth as untreated, 0 = no growth, -100 = all killed)
Details in all cases: 10 µM unless noted
HCT-15 colon = tested on: HCT-15 colon
HT29 colon = tested on: HT29 colon
SNB-19 CNS = tested on: SNB-19 CNS
U251 CNS = tested on: U251 CNS
PC-3 prostate = tested on: PC-3 prostate
SK-MEL-5 melanoma = tested on: SK-MEL-5 melanoma
UACC-62 melanoma = tested on: UACC-62 melanoma
LOX IMVI melanoma = tested on: LOX IMVI melanoma
SK-MEL-28 melanoma = tested on: SK-MEL-28 melanoma
SK-MEL-2 melanoma = tested on: SK-MEL-2 melanoma
EKVX NSCLC = tested on: EKVX NSCLC
SN12C renal = tested on: SN12C renal
UO-31 renal = tested on: UO-31 renal
TK-10 renal = tested on: TK-10 renal
ACHN renal = tested on: ACHN renal
CAKI-1 renal = tested on: CAKI-1 renal
A498 renal = tested on: A498 renal
CCRF-CEM leukemia = tested on: CCRF-CEM leukemia
MOLT-4 leukemia = tested on: MOLT-4 leukemia
SNB-75 CNS = tested on: SNB-75 CNS

Structure (SMILES) | growth (HCT-15 colon) | growth (HT29 colon) | growth (SNB-19 CNS) [%] | growth (U251 CNS) | growth (PC-3 prostate) [%] | growth (SK-MEL-5 melanoma) | growth (UACC-62 melanoma) | growth (LOX IMVI melanoma) | growth (SK-MEL-28 melanoma) | growth (SK-MEL-2 melanoma) [%] | growth (EKVX NSCLC) | growth (SN12C renal) | growth (UO-31 renal) [%] | growth (TK-10 renal) [%] | growth (ACHN renal) | growth (CAKI-1 renal) [%] | growth (A498 renal) | growth (CCRF-CEM leukemia) [%] | growth (MOLT-4 leukemia) | growth (SNB-75 CNS) [%]
C/C(=C(\c1ccc(OCCN2CCCCCC2)cc1)c1ccc(OC(=O)c2ccccc2)cc1)c1ccc(Cl)cc1 | 7.21% (active) | 1.67% (active) | 57.9 | 29.8% | 33.8 | 55.6% | 28.4% | -38.9% (active) | 51.7% | 63 | 68.6% | 47.1% | 26.7 | 70.4 | 77.1% | 49.5 | 86.9% | 16 | 8.86% (active) | –
COC(=O)/C=C1/SC(=NCc2ccccc2)N(CCc2c[nH]c3ccccc23)C1=O | 58.5% | 68.1% | 87.2 | 78.5% | 72.9 | 87.6% | 71.7% | 70.6% | 86.5% | 85.8 | 88.1% | 85.4% | 73 | 129 | 99.5% | 102 | 88.1% | 30.3 | 3.29% (active) | –
C=C(C)[C@@H]1CC[C@]2(C(=O)N3CCN(C)CC3)CC[C@]3(C)[C@H](CC[C@@H]4[C@@](C)(CCC(=O)O)[C@H](C(=C)C)CC[C@]43C)[C@@H]12 | 82.5% | 78% | 93.6 | 79.7% | 55.4 | 82.7% | 71.3% | 92.5% | 99% | 92.2 | 86% | 85.9% | 50.5 | 94.3 | 82.8% | 63.1 | 53% | 70.7 | 61.2% | –
Cc1ccc(C)c2c1sc1nc(N3CCOCC3)c(C#N)c(=O)n12 | 102% | 97.2% | 96.3 | 58.9% | 18.5 | 88.5% | 90.2% | 67% | 103% | 110 | 80.2% | 104% | 74.9 | 154 | 105% | 105 | 75.7% | 83.1 | 110% | –
COC12C=C/C(=C(/C(=O)OCCSc3ccnn3C)C(=O)CCCCCCCCC3(OC)C=C/C(=C(/C(=O)OCCSc4ccnn4C)C(=O)CCCCCCCC1)O3)O2 | – | 11.9% | 32.9 | -3.32% (active) | 15.8 | -70% (active) | -56.3% (active) | -68.6% (active) | -9.65% (active) | 12.3 | 9.41% (active) | -4.94% (active) | 14.8 | 39.9 | 4.65% (active) | 26.6 | -53.5% (active) | 11.1 | -0.956% (active) | 56.8
C#CCOc1ccc2nc(CCl)c(Cl)c(Nc3cccc(C(F)(F)F)c3)c2c1 | – | 75.6% | 98.5 | 77.3% | 85.1 | 58.2% | 71.2% | -1.15% (active) | 108% | 84.4 | 91.1% | 68.6% | 51.8 | 89.8 | 52.1% | 77 | – | – | 29.5% | 70.5
O=C1/C(=C/c2ccccn2)SC(=S)N1N1CCOCC1 | – | 103% | 101 | 98.1% | 94.6 | 99.2% | 92.8% | 97.8% | 105% | 89.8 | – | 93.6% | 71.9 | 98.5 | 99.5% | – | 102% | 84.2 | – | 90.4
